Reference: PubChem BioAssay
A number with no mark means an inactive call. A call without a number means that no potency is given here. For some assays here: Potency and affinity values are given separately. Activity calls are given as the source filed them. Unless noted, no rule for the calls is given here.

Key:
[1] = antimalarial activity against Dd2 strain (AID 2302;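 active = growth inhibition above 50% at the single 2 µM test dose, taken to imply half-maximal potency below 2 µM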); details: P. falciparum Dd2 in RBCs, LDH growth readout, 72 h; at 2 µM; stronger effect = higher value
[2] = HepG2 cytotoxicity, primary screen, cytotoxicity control for P. falciparum antimalarial project, cell-based, ATP luminescence (AID 2303;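 active = inhibition above 50%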); details: HepG2 viability, 24-48 h, at 10 µM, stronger effect = higher value
[3] = target: L-lactate dehydrogenase (Plasmodium falciparum (isolate CDC / Honduras)) (UniProt Q27743); assay: PfLDH activity inhibition – cell lysate, 3D7 strain, counter-screen for P. falciparum growth inhibition project (AID 2304); details: P. falciparum 3D7 crude extract, LDH APAD/NBT absorbance; at 2 µM; stronger effect = higher value
[4] = inhibition of 3D7 malaria parasite growth – strain 3D7 (AID 2306); details: P. falciparum 3D7 erythrocytic growth, LDH absorbance, 72 h; at 2 µM; stronger effect = higher value
[5] = target: Calcium-dependent protein kinase 1 (Plasmodium falciparum (isolate 3D7)) (UniProt P62344); assay: PfCDPK1 kinase inhibitors, biochemical, TCAMS library (AID 1159585; cut-off not given, nearly all actives have IC50 up to about 0.98 µM;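 also: inhibitors leave more ATP so luminescence rises with inhibition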); details: recombinant PfCDPK1, Kinase-Glo ATP depletion luminescence
[6] = target: Plasmodium falciparum protein kinase 6 (PK6, PF3D7_1337100) (UniProt Q8IDW1); assay: PfPK6 kinase inhibitors, biochemical, TCAMS library (AID 1159586); details: recombinant PfPK6, Kinase-Glo ATP depletion luminescence
[7] = target: Protein kinase 7 (PK7), Plasmodium falciparum 3D7 (PF3D7_0213400) (UniProt Q7YTF7); assay: inhibition of Plasmodium PK7 catalytic activity – biochemical, TCAMS antimalarial set, Kinase-Glo luminescence (AID 1159587); details: recombinant PfPK7, Kinase-Glo ATP depletion luminescence
[8] = target: Calcium-dependent protein kinase 4 (Plasmodium falciparum (isolate 3D7)) (UniProt Q8IBS5); assay: PfCDPK4 kinase inhibitors, biochemical, TCAMS library (AID 1159588; cut-off not given, nearly all actives have IC50 up to about 0.91 µM); details: recombinant PfCDPK4, Kinase-Glo ATP depletion luminescence
Sequence of Calcium-dependent protein kinase 4 (Plasmodium falciparum (isolate 3D7)) (Q8IBS5 whole entry, looked up): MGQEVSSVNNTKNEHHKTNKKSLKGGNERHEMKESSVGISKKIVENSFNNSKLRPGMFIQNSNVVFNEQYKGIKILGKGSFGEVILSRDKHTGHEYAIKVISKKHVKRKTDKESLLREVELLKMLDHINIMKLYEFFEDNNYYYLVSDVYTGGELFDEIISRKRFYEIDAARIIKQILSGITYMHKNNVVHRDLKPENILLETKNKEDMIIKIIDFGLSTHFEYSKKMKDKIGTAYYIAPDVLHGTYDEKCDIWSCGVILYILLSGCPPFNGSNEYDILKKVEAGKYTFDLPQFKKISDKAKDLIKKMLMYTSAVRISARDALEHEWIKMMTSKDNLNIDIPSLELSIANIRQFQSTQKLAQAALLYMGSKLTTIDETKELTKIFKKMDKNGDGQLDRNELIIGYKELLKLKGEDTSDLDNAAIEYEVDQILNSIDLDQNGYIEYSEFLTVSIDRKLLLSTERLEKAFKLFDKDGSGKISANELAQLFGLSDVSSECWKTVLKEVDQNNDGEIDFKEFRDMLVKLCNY

Sequence of L-lactate dehydrogenase (Plasmodium falciparum (isolate CDC / Honduras)) (Q27743 whole entry, looked up): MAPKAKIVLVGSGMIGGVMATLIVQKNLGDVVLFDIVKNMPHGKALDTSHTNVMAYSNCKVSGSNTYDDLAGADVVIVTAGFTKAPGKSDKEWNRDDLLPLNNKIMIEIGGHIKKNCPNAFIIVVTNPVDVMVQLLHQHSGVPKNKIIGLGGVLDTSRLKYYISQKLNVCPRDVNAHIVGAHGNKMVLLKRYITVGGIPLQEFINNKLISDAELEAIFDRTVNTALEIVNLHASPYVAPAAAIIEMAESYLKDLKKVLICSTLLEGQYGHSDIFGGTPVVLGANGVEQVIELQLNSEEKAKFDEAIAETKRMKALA
Sequence of Calcium-dependent protein kinase 1 (Plasmodium falciparum (isolate 3D7)) (P62344 whole entry, looked up): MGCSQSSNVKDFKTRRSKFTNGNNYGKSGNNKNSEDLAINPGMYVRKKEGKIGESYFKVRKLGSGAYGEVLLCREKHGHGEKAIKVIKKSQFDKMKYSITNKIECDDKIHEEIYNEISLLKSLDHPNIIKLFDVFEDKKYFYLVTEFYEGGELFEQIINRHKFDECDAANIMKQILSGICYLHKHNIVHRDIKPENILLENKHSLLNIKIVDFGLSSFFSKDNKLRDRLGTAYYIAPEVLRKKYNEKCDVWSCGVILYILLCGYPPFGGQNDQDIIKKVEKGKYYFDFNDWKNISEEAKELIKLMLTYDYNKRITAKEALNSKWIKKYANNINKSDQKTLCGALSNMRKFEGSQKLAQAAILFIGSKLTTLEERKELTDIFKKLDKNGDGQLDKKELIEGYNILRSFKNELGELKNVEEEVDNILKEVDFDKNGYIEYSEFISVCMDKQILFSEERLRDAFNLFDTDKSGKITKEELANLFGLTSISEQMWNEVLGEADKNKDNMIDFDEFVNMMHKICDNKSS
Sequence of Plasmodium falciparum protein kinase 6 (PK6, PF3D7_1337100) (Q8IDW1 1-305): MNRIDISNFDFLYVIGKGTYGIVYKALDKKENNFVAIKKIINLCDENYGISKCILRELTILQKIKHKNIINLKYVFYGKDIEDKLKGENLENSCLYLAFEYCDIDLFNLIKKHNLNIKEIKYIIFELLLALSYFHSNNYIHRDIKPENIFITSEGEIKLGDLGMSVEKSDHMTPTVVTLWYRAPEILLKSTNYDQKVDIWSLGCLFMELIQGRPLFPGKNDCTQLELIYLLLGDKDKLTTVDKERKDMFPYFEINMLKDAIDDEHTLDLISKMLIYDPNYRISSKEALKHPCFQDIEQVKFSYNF
Sequence of Protein kinase 7 (PK7), Plasmodium falciparum 3D7 (PF3D7_0213400) (Q7YTF7 1-343): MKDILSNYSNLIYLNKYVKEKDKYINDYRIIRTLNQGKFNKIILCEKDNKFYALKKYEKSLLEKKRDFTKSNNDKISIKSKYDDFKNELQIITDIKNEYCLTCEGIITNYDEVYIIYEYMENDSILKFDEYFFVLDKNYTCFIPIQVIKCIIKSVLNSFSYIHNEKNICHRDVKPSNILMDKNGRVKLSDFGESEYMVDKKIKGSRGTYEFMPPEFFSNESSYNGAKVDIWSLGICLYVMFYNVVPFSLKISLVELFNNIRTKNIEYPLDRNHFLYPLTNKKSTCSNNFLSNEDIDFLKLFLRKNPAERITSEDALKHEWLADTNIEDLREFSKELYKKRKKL

For `Cc1ccc(C(=O)Nc2ccc(OC3CCN(CCC(C)C)C3)c(Cl)c2)cc1` (configuration not stated), the growth inhibition [1] was 38%, the inhibition [2] was 63% (active) and the inhibition [3] was 0%. For the same compound, the growth inhibition [4] was 83% (active), the outcome [5] was “inactive” and the outcome [6] was “inactive”. For the same compound, the outcome [7] was “inactive” and the outcome [8] was “inactive”.
With `N#Cc1ccc(-c2ccc(C(=O)NCCCCN3CCC(c4cn(CCCO)c5ccccc45)CC3)cc2)cc1` the growth inhibition [1] was 56% (active), the inhibition [2] was 31% and the inhibition [3] was -2%. For the same compound, the growth inhibition [4] was 98% (active), the outcome [5] was “inactive” and the outcome [6] was “inactive”. The outcome [7] was “inactive” and the outcome [8] was “inactive”.
In the case of `CN1CCN(c2cc3c(cc2Br)CCN3C(=O)Nc2ccc(-c3cnc4ccccc4c3)cc2)CC1`, the growth inhibition [1] is reported as 79% (active), the inhibition [2] is reported as 100% (active) and the inhibition [3] is reported as 3%. The growth inhibition [4] was 99% (active), the outcome [5] was “inactive” and the outcome [6] was “inactive”. For the same compound, the outcome [7] was “inactive” and the outcome [8] was “inactive”.
In the case of `O=C(/C=C/c1ccc(Cl)c(Cl)c1)NCC[C@@H]1C[C@H]1CCN1CCC(c2c[nH]c3ccccc23)CC1`, the growth inhibition [1] is reported as 22%, the inhibition [2] is reported as 98% (active) and the inhibition [3] is reported as -8%. The growth inhibition [4] was 96% (active), the outcome [5] was “inactive” and the outcome [6] was “inactive”. The outcome [7] was “inactive” and the outcome [8] was “inactive”.
For `Cc1cccc2[nH]c(-c3ccc(-c4cccc(CN5CCC(CCN6CCCCC6)CC5)c4)s3)nc12`, the growth inhibition [1] was 100% (active), the inhibition [2] was 99% (active) and the inhibition [3] was -3%. The growth inhibition [4] was 101% (active), the outcome [5] was “inactive” and the outcome [6] was “inactive”. For the same compound, the outcome [7] was “inactive” and the outcome [8] was “inactive”.
In the case of `O=C(Nc1ccc(OC2CCN(Cc3ccccc3)C2)c(Cl)c1)c1ccsc1` (configuration not stated), the growth inhibition [1] is reported as 75% (active), the inhibition [2] is reported as 12% and the inhibition [3] is reported as 1%. The growth inhibition [4] was 93% (active), the outcome [5] was “inactive” and the outcome [6] was “inactive”. For the same compound, the outcome [7] was “inactive” and the outcome [8] was “inactive”.
For `CC(=O)c1ccccc1C(=O)N1CCOc2ccc(C(O)C(c3ccccc3)c3ccccc3)cc2C1` (configuration not stated), the growth inhibition [1] was 98% (active), the inhibition [2] was 10% and the inhibition [3] was 3%. For the same compound, the growth inhibition [4] was 96% (active), the outcome [5] was “inactive” and the outcome [6] was “inactive”. The outcome [7] was “inactive” and the outcome [8] was “inactive”.
In the case of `Cc1cc(NN=Cc2ccc(F)cc2)c2ccc(C(F)(F)F)cc2n1`, the growth inhibition [1] is reported as 24%, the inhibition [2] is reported as 4% and the inhibition [3] is reported as -2%. For the same compound, the growth inhibition [4] was 95% (active), the outcome [5] was “inactive” and the outcome [6] was “inactive”. For the same compound, the outcome [7] was “inactive” and the outcome [8] was “inactive”.
In the case of `CC(C)(C)c1ccc(N2C(N)=NC(N)=NC2(C)C)cc1Cl`, the growth inhibition [1] is reported as 3%, the inhibition [2] is reported as 51% (active) and the inhibition [3] is reported as -5%. The growth inhibition [4] was 94% (active), the outcome [5] was “inactive” and the outcome [6] was “inactive”. For the same compound, the outcome [7] was “inactive” and the outcome [8] was “inactive”.
`CN(C)c1ccc(N2C(N)=NC(N)=NC23CCCC3)cc1` gave a growth inhibition [1] of 0%, an inhibition [2] of 1% and an inhibition [3] of -2%. The growth inhibition [4] was 97% (active), the outcome [5] was “inactive” and the outcome [6] was “inactive”. For the same compound, the outcome [7] was “inactive” and the outcome [8] was “inactive”.
Compound `O=C(Nc1cccc(-c2cc3ccccc3[nH]2)c1)C1CCN(Cc2ccccc2O)CC1` has a growth inhibition [1] of 25%, an inhibition [2] of 34% and an inhibition [3] of -1%. The growth inhibition [4] was 95% (active), the outcome [5] was “inactive” and the outcome [6] was “inactive”. For the same compound, the outcome [7] was “inactive” and the outcome [8] was “inactive”.
`O=C(Nc1ccc(Br)cc1)N(CCN1CCOCC1)CC(O)COCc1ccc(F)cc1` (configuration not stated) showed a growth inhibition [1] of 3%, an inhibition [2] of 5% and an inhibition [3] of -1%. For the same compound, the growth inhibition [4] was 90% (active), the outcome [5] was “inactive” and the outcome [6] was “inactive”. For the same compound, the outcome [7] was “inactive” and the outcome [8] was “inactive”.
For `CCCCCCC(C)c1cc(O)c2c(c1)OC(C)(C)C=C2c1ccncc1` (configuration not stated), the growth inhibition [1] was 29%, the inhibition [2] was -7% and the inhibition [3] was 0%. For the same compound, the growth inhibition [4] was 98% (active), the outcome [5] was “inactive” and the outcome [6] was “inactive”. The outcome [7] was “inactive” and the outcome [8] was “inactive”.
For `O=C(/C=C/c1ccc(Cl)cc1)NCCCCCN1CCN(C(=O)C=Cc2ccc(Cl)c(Cl)c2)CC1`, the growth inhibition [1] was 0%, the inhibition [2] was 30% and the inhibition [3] was 5%. The growth inhibition [4] was 92% (active), the outcome [5] was “inactive” and the outcome [6] was “inactive”. The outcome [7] was “inactive” and the outcome [8] was “inactive”.
Work on `Cc1cccc(OCC(=O)Nc2cccc(NC(=O)COc3cccc(C)c3)n2)c1` yielded a growth inhibition [1] of 30%, an inhibition [2] of -3% and an inhibition [3] of 0%. For the same compound, the growth inhibition [4] was 98% (active), the outcome [5] was “inactive” and the outcome [6] was “inactive”. For the same compound, the outcome [7] was “inactive” and the outcome [8] was “inactive”.
With `CCOC(=O)c1ccc(NC(=O)N(Cc2ccc(-c3cccc(CN4CCNCC4)c3)cc2)C2CCN(Cc3ccccc3)CC2)cc1` the growth inhibition [1] was 55% (active), the inhibition [2] was 19% and the inhibition [3] was 4%. The growth inhibition [4] was 100% (active), the outcome [5] was “inactive” and the outcome [6] was “inactive”. For the same compound, the outcome [7] was “inactive” and the outcome [8] was “inactive”.
For `O=C(Nc1ccc(-c2cccc(-c3nc4ccc(F)cc4[nH]3)c2)cc1)c1ccncc1`, the growth inhibition [1] was 18%, the inhibition [2] was 58% (active) and the inhibition [3] was -5%. The growth inhibition [4] was 96% (active), the outcome [5] was “inactive” and the outcome [6] was “inactive”. The outcome [7] was “inactive” and the outcome [8] was “inactive”.
In the case of `O=C(Nc1ccc(OC2CCN(Cc3ccsc3)CC2)c(Cl)c1)c1cccs1`, the growth inhibition [1] is reported as 93% (active), the inhibition [2] is reported as 16% and the inhibition [3] is reported as 1%. For the same compound, the growth inhibition [4] was 94% (active), the outcome [5] was “inactive” and the outcome [6] was “inactive”. The outcome [7] was “inactive” and the outcome [8] was “inactive”.
For `CS(=O)(=O)c1ccc(Nc2ncc(-c3ccc(S(C)(=O)=O)cc3)c(OCC(F)(F)F)n2)cc1`, the growth inhibition [1] was 98% (active), the inhibition [2] was -7% and the inhibition [3] was -3%. For the same compound, the growth inhibition [4] was 97% (active), the outcome [5] was “inactive” and the outcome [6] was “inactive”. The outcome [7] was “inactive” and the outcome [8] was “inactive”.
